Experimental findings from PubChem BioAssay (NCI) are described below.

Molecules are shown by their SMILES. Compounds without any hit were thinned out: in the full panel of roughly 83,000, 20% have a hit.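 Cell lines were cultured in 96-well plates, exposed to a single compound concentration, and assessed for percent growth 48 hours later.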 Unmarked numbers belong to inactive results. The source made the active and inactive calls. How the source made its calls: active means growth percent below 10; inactive means the rest.

Common to all, as to test: NCI-60 one-dose screen, 48 h (100 = growth as untreated, 0 = no growth, -100 = all killed)
What all share (conditions): 10 µM unless noted

Assay [1] has as its system HT29 colon.
For assay [2], the system named is SNB-75 CNS.
In assay [3] the test system is SNB-19 CNS.
The subject of assay [4] is U251 CNS.
The test system of assay [5] is SK-MEL-5 melanoma.
The subject of assay [6] is UACC-62 melanoma.
For assay [7], the system named is LOX IMVI melanoma.
Assay [8] concerns SK-MEL-28 melanoma.
Assay [9] concerns SK-MEL-2 melanoma.
For assay [10], the system named is EKVX NSCLC.
The subject of assay [11] is SN12C renal.
Assay [12] concerns UO-31 renal.
The test system of assay [13] is TK-10 renal.
Assay [14] deals with ACHN renal.
Assay [15] concerns CAKI-1 renal.
The subject of assay [16] is A498 renal.
Assay [17] deals with CCRF-CEM leukemia.
Assay [18] relates to MOLT-4 leukemia.
For assay [19], the system named is SR leukemia.

Consider `CC(C)c1ccc(C(=O)Nc2sc3c(CN(C)C)c(O)ccc3c2C(N)=O)cc1`, for which the growth in assay [1] is 2.74% (active); in [2] it was 48.5%; in [3] it was 84.4%; in assay [4], 34.3%; in [5], 88.3%; in [6], 104%. Further, the growth is -88.3% (active) in [7]; 84.2% in assay [8]; 96.4% in [9]; 86.7% in assay [10]; 55.9% in assay [11]; 34.1% in [12]. Further, the growth was 97.4% in assay [13]; 61.3% in assay [14]; 79.6% in assay [15]; 82.5% in assay [16]; -17.9% (active) in assay [17]; 15.2% in assay [18]. Also, the growth in assay [19] was -2.24% (active).
On to `COc1ccc(-c2cc(C(=O)Nc3nc4cc(C)c(C)cc4s3)nc3cc(-c4ccccc4)nn23)cc1OC`, for which the growth in [1] is 93.1%; in assay [2] it was 87.9%; in assay [3] it was 108%; in [4], 111%; in [5], 110%; in assay [6] it was 107%. For the same compound, the growth in [7] is 95.1%; in [8] it was 94.4%; in assay [9] it was 113%; in [10], 107%; in [11], 107%; in assay [12] it was 103%. For the same compound, the growth in assay [13] is 125%; in [14], 106%; in assay [15], 91.3%; in assay [16], 129%; in assay [17], 84.2%; in [18], 98.7%. The growth in assay [19] was 62.8%.
In the case of `COc1ccc(OC)c(NC(=O)c2cc3oc4ccccc4c3cc2O)c1`, the growth was 100% in assay [1]; 84% in [2]; 92.7% in assay [3]; 120% in assay [4]; 91.1% in [5]; 79.7% in assay [6]. Also, the growth in [7] was 109%; in assay [8] it was 101%; in assay [9] it was 96.1%; in assay [10] it was 75.9%; in [11], 95%; in assay [12], 79.8%. Besides, the growth was 135% in [13]; 98.7% in assay [14]; 74.7% in assay [15]; 121% in assay [16]; 99.4% in [17]; 117% in [18]. In addition, the growth in assay [19] was 127%.
For `CCOC(=O)c1c(C)nc(C)c(C(=O)OCC)c1-c1cccnc1`, the growth in assay [1] was 96.5%; in [2], 81.7%; in [3], 96.1%; in [4] it was 94.1%; in [5], 97.5%; in assay [6], 105%. Further, the growth in [7] was 96.1%; in assay [8], 119%; in assay [9], 110%; in [10] it was 105%; in assay [11], 109%; in assay [12] it was 94%. In addition, the growth in assay [13] was 121%; in [14], 99.5%; in assay [15], 106%; in assay [16] it was 125%; in assay [17], 102%; in assay [18] it was 54.8%. In addition, the growth in [19] is 53.7%.
On to `COc1cc(/C=C/c2nnc(-c3cc(-c4ccccc4)n[nH]3)o2)cc(OC)c1OC`, for which the growth is 96.8% in assay [1]; 67.4% in [2]; 102% in assay [3]; 108% in [4]; 84.5% in [5]; 92.9% in assay [6]. For the same compound, the growth in assay [7] is 95.4%; in [8] it was 87.9%; in [9], 89.7%; in assay [10], 102%; in assay [11], 99.5%; in assay [12], 80%. For the same compound, the growth in [13] is 123%; in [14] it was 91.3%; in assay [15], 89.4%; in [16], 105%; in assay [17], 75.9%; in assay [18] it was 69%. Besides, the growth in assay [19] is 86.4%.
On to `C[n+]1c2ccccc2c(NC2CCNCC2)c2[nH]c3ccccc3c21`, for which the growth in [1] was 2.95% (active); in [2] it was 7.49% (active); in [3], -12.4% (active); in [4], 1.08% (active); in assay [5], 7.09% (active); in assay [6], -73.3% (active). Further, the growth in [7] was 13.2%; in [8] it was 10.6%; in [9], -46.4% (active); in assay [10], 10.3%; in assay [11], -17.5% (active); in [12] it was 67.3%. Moreover, the growth was 29.5% in assay [13]; 71.1% in assay [14]; 88.8% in assay [15]; 51.7% in [16]; -10.9% (active) in [17]; -12.8% (active) in assay [18]. In [19], the growth is -24.4% (active).
As to `COc1cc(NC(=O)c2cc3ccccc3cc2O)c(OC)cc1Cl`, the growth in assay [1] was 64.8%; in [2], 40.9%; in [3], 16%; in [4] it was 13.1%; in assay [5], -41.9% (active); in [6] it was 24%. The growth is 3.45% (active) in assay [7]; 43.6% in [8]; -17.2% (active) in assay [9]; 9.25% (active) in assay [10]; 10.2% in assay [11]; -25.8% (active) in [12]. The growth is 22.6% in assay [13]; 3.75% (active) in assay [14]; -2.48% (active) in assay [15]; 25.4% in [16]; -17.4% (active) in assay [17]; -18.8% (active) in assay [18]. In addition, the growth in assay [19] is 1.88% (active).
On to `O=C(c1nn(-c2ccc(Cl)cc2)cc1O)n1nc(C(F)(F)F)cc1-c1ccccc1`, for which the growth in [1] is 37.8%; in assay [2] it was 55.4%; in assay [3], 51.2%; in assay [4], 46.8%; in assay [5], 59%; in assay [6], 44.2%. Further, the growth in assay [7] is 32.8%; in [8], 53%; in assay [9], 67.9%; in assay [10] it was 31.5%; in [11] it was 45.9%; in assay [12], 37%. In addition, the growth in assay [13] was 69.3%; in assay [14], 38.8%; in assay [15] it was -20.6% (active); in assay [16] it was 76%; in assay [17] it was 0.973% (active); in assay [18], 13.1%. Further, the growth in assay [19] is -30.4% (active).
